The values that follow come from PubChem BioAssay.

Where “and” joins values, the source holds several entries; their conditions need not be identical. Equal entries are not always repeated. Calls of active or inactive are those of the source.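 Rule for the calls, unless noted: active = compounds whose cell count with miR-34 switched on is under 0.7 times the count with it off; inactive = the rest.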

Experiment [1] in a line: hESC survival regulators, cell-based (AID 493140; call rule not given here;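 note: cells exposed to compounds for four days before counting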). The conditions noted are these: human embryonic stem cell survival screen; stronger effect = higher value.
Experiment [2] can be described thus: liver-stage malaria parasite growth inhibition, primary screen, cell-based, HepG2, luciferase luminescence, HepG2 viability (AID 624349; in the data active = parasite load remaining mostly below about 12%, no sharp cut-off; inactive = mostly above about 10%;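 note: 100% = mean of DMSO negative control wells on the same plate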). The following applies: P. berghei liver stage in HepG2, luciferase luminescence, concentration not given here; parasite load remaining: stronger effect = lower value; viability: measured here: HepG2 viability without parasites.
Experiment [3] in a line: stimulators of nuclear beta-catenin in C2C12, primary screen, imaging, WNT3A-conditioned medium, mouse C2C12, NPC library (AID 1117326; in the data active = nuclear beta-catenin stimulation mostly above about 4.2%, no sharp cut-off; inactive = mostly below about 10%). The following applies: stronger effect = higher value.
The nature of experiment [4]: stimulators of insulin release from INS-1E, primary screen, cell-based, 5 mM glucose, NPC library (AID 1117329;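 active = compound raises insulin release from rat beta cells at 5 mM glucose, no numeric limit stated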). The conditions noted are these: rat INS-1E insulin secretion, at 10 µM, stronger effect = higher value.
A short description of experiment [5]: growth inhibition of GSK3B-pretreated HCT116 cells – cell-based, CellTiter-Glo, 0.2 to 20 µM (AID 1117336;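 active = compounds lowering colon cancer cell viability after pretreatment blocking the GSK3B kinase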). The conditions noted are these: HCT116 viability after GSK3B inhibitor, at 20 µM, stronger effect = higher value. A general note: ATP-based viability assays read luminescence as a measure of living cells.
The nature of experiment [6]: inhibition of endothelial tube formation, primary screen, imaging, VEGF stimulated, CD31 staining, tube area, NPC library (AID 1117340;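 active = compound that reduces growth-factor-driven endothelial tube area in a mixed cell culture, no cutoff stated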). The following applies: VEGF-stimulated ADSC/ECFC co-culture, at 10 µM, stronger effect = higher value.
Experiment [7] in a line: glucagon-like peptide 1 release enhancers, primary assay, NCI-H716 cell line, NPC library (AID 1117341;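 active = compound raises GLP1 secretion from the human gut endocrine cells, with no numeric limit stated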). The following applies: NCI-H716 cells, at 10 µM, stronger effect = higher value.
Experiment [8] in a line: HCT116 colon cancer cell growth inhibition, primary screen, CellTiter-Glo luminescence, NPC library (AID 1117342;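 active = compounds that lower survival of HCT116 colon cancer cells in the luminescence readout, no numeric limit stated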). The following applies: at 20 µM (top of the series).
Experiment [9] in a line: CellTiter-Glo luminescent readout of SW480 viability loss, NPC library primary (AID 1117343;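 active = compounds that lower viability of the colon cancer cells in the luminescence readout, with no numeric limit stated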). The following applies: CellTiter-Glo luminescence; at 20 µM (top of the series) unless noted.
The nature of experiment [10]: decreased DLD-1 cellular survival, CellTiter-Glo luminescent readout, NPC compound collection, primary HTS (AID 1117346;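 active = compounds that lower survival of DLD-1 colon cancer cells in the luminescence readout, no cutoff given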). The conditions noted are these: DLD-1 viability, CellTiter-Glo luminescence; at 20 µM (top of the series).
The nature of experiment [11]: differential killing of epithelial or mesenchymal cells, primary screen, imaging, PC-3E GFP, TEM4-18 mCherry, co-culture (AID 1345086;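 active = compounds killing one labelled cell type while sparing the other, by normalised counts and ratio limits, not self-fluorescent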;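 for all read-outs here: cells exposed to compound for 72 h before imaging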;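 for red/green cell ratio (normalised): normalised mesenchymal count divided by normalised epithelial count so high means epithelial killing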). The following applies: imaging cell counts, at 1 µM; for red/green cell ratio (normalised): actives lie on both sides, counts scaled to control wells, 1 = unselective.
Experiment [12] in a line: sensitizers of A549 cells to miR-34 induction, primary screen, imaging, A549 dox-inducible miR-34, nuclei and caspase counts (AID 1347080). The conditions noted are these: A549 miR-34 inducible, Hoechst nuclei count, 48 h.
Experiment [13] is described as follows: survival rescue of mitochondrial mutant cells in low glucose, primary screen, MELAS cybrids, Rieske KO mouse fibroblasts, CellTiter-Glo (AID 1508586;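 active = mean z-score across replicates of 1.96 or higher in either the MELAS or the Rieske mutant cell line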;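 note: z relative to plate mean and SD of compound and empty wells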).
Experiment [14] has as its target NAD(+) hydrolase SARM1 (Homo sapiens) (UniProt Q6SZW1). Nature of the experiment: SARM1 TIR NADase inhibitors, cell lysate, NAD-Glo luminescence (AID 1508614;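 active = compound whose remaining NAD level is above about 45 nM, limit read from the data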;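 note: higher remaining NAD means stronger inhibition of SARM1 NADase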). The following applies: SAM-TIR HEK293T lysate NADase, at 1 µM, stronger effect = higher value.
The mark [15] stands for this setting: measured here: epithelial PC-3E GFP cell survival.
Setting [16] is: measured here: mesenchymal TEM4-18 mCherry cell survival.
Where [17] appears, read: stronger effect = lower value, cell number ratio, induced over uninduced.
Setting [18] is: measured here: relative caspase fold change +Dox/-Dox.
Setting [19] is: measured here: total cells with miR-34 induction, stronger effect = lower value.
The mark [20] stands for this setting: measured here: total cells without miR-34 induction.
Where [21] appears, read: MELAS cybrid survival, CellTiter-Glo 48 h, stronger effect = higher value.
The mark [22] stands for this setting: Rieske KO mouse fibroblast survival, CellTiter-Glo 72 h.

Chain of NAD(+) hydrolase SARM1 (Homo sapiens) (Q6SZW1 whole entry, looked up): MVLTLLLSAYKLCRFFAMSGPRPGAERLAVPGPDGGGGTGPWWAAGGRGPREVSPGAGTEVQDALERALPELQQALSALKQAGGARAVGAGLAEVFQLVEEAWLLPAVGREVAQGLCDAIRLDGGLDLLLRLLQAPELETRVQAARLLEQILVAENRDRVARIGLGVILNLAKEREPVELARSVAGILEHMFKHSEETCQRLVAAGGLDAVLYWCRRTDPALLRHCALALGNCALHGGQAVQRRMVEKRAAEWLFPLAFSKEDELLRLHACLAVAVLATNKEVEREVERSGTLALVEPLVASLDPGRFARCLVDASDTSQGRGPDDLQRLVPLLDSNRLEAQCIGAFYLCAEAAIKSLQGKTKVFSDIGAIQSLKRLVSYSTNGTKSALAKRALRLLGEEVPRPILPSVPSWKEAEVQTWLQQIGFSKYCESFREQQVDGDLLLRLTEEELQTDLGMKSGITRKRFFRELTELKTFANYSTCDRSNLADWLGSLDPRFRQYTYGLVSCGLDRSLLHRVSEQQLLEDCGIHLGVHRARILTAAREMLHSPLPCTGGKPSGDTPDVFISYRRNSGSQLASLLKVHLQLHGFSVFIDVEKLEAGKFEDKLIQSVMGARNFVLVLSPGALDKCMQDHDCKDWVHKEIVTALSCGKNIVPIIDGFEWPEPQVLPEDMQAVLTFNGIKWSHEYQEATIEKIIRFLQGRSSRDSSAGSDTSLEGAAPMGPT

One may read the viability as a read-out of living cells in per cent, often relative to untreated cells. Take `CN1C(=O)OC(C)(C)C1=O`: the survival in [1] was 8.08 (inactive). In addition, the parasite load remaining in [2] is 83.9% (inactive) and 86.8% (inactive) and 50.6% (inactive). Also, the viability in [2] is 107% and 78.1% and 129%. The nuclear beta-catenin stimulation in experiment [3] (at 10 µM) was 1.4% (inactive); in experiment [3] (stimulation, at 2 µM), -0.1%. For the same compound, the insulin secretion stimulation in experiment [4] was 1% (inactive). Besides, the viability decrease in [5] was 31.5% (inactive). In addition, the tube area decrease in [6] was 13.2% (inactive). Moreover, the GLP1 secretion stimulation in experiment [7] was -0.3% (inactive). For the same compound, the inhibition of viability in [8] is 28% (inactive). Besides, the values for the viability decrease (inhibition) in experiment [9] and in [10] were 54.4% (active) and 87.4% (active), respectively. For the same compound, the red/green cell ratio (normalised) in experiment [11] is 0.94 (inactive). In addition, the figures for the normalised cell number in experiment [11] (setting [15]) and in experiment [11] (setting [16]) were 0.96 and 0.9, respectively. The fold change is 0.862 (inactive) and 0.885 (inactive) in [12] (setting [17]); 1.14 and 3.65 in experiment [12] (setting [18]). For the same compound, the cell count is 9130 and 11500 in experiment [12] (setting [19]); 10600 and 13000 in experiment [12] (setting [20]). The z-score in [13] (setting [21]) was 0.482 (inactive); in experiment [13] (setting [22]) it was -0.121. Further, the remaining NAD in [14] is 10 nM (inactive).

On to `N=C(N)N1CCc2ccccc2C1`, for which the survival in [1] is 9.58 (inactive). Moreover, the nuclear beta-catenin stimulation was 0.5% (inactive) in experiment [3] (at 10 µM) and 0.9% in [3] (stimulation, at 2 µM). The insulin secretion stimulation in [4] is 1.35% (inactive). The viability decrease in experiment [5] was 12.1% (inactive). The tube area decrease in experiment [6] was -0.3% (inactive). Besides, the GLP1 secretion stimulation in experiment [7] is 3.1% (inactive). The inhibition of viability in experiment [8] is 9.2% (inactive). For the same compound, the viability decrease (inhibition) in experiment [9] is 5.1% (inactive); in [10], 0% (inactive). Besides, the red/green cell ratio (normalised) in experiment [11] is 0.87 (inactive). For the same compound, the normalised cell number was found to be 1.22 in [11] (setting [15]) and 1.07 in [11] (setting [16]). In addition, the fold change in experiment [12] (setting [17]) is 0.813 (inactive) and 0.913 (inactive) and 0.943 (inactive); in experiment [12] (setting [18]) it was 1.55 and 2.39 and 2.81. In addition, the cell count was 8490 and 11800 and 9640 in experiment [12] (setting [19]); 10400 and 13000 and 10200 in [12] (setting [20]). Also, the z-score in experiment [13] (setting [21]) was 0.0225 (inactive) and -0.468 (inactive); in [13] (setting [22]), -0.12 and -1.06. In addition, the remaining NAD in experiment [14] was 10 nM (inactive).

As for `CCC1NC(=O)c2cc(S(N)(=O)=O)c(Cl)cc2N1` (stereo unspecified), the survival in [1] was 5.17 (inactive). For the same compound, the parasite load remaining in experiment [2] was 89.6% (inactive). Moreover, the viability in experiment [2] was found to be 77.9%. The nuclear beta-catenin stimulation in [3] (at 10 µM) was 1.2% (inactive); in experiment [3] (stimulation, at 2 µM), 2.9%. Further, the insulin secretion stimulation in [4] was -1.7% (inactive). In [5], the viability decrease was -8.4% (inactive). Further, in experiment [6], the tube area decrease was 2.1% (inactive). The GLP1 secretion stimulation in experiment [7] is 8.6% (inactive). Also, the inhibition of viability in [8] is -5.7% (inactive). Also, the viability decrease (inhibition) is -10.9% (active) in experiment [9] and -14% (inactive) in experiment [10]. Also, the red/green cell ratio (normalised) in [11] is 0.98 (inactive). The values for the normalised cell number in [11] (setting [15]) and in experiment [11] (setting [16]) were 1.22 and 1.2, respectively. Besides, the fold change in [12] (setting [17]) is 0.92 (inactive); in [12] (setting [18]), 0.404. Also, the cell count in experiment [12] (setting [19]) is 8110; in experiment [12] (setting [20]) it was 8810. Further, the z-score was -1.3 (inactive) in [13] (setting [21]) and -1.37 in experiment [13] (setting [22]). Besides, the remaining NAD in [14] is 10 nM (inactive).

Take `CCN(CC)CCc1nc(-c2ccccc2)no1`: the survival in experiment [1] is 3.33 (inactive). The parasite load remaining in [2] is 66.5% (inactive). Also, the viability in experiment [2] is 105%. Moreover, the nuclear beta-catenin stimulation in experiment [3] (at 10 µM) is 2% (inactive); in experiment [3] (stimulation, at 2 µM) it was 1.3%. Moreover, the insulin secretion stimulation in experiment [4] is -0.7% (inactive). Further, the viability decrease in [5] was -19.4% (inactive). Further, the tube area decrease in experiment [6] was -1% (inactive). In addition, in experiment [7], the GLP1 secretion stimulation is 3.1% (inactive). The inhibition of viability in [8] is -2.53% (inactive). Moreover, the viability decrease (inhibition) in experiment [9] is 10% (inactive); in experiment [10] it was -2.9% (inactive). For the same compound, the red/green cell ratio (normalised) in experiment [11] was 0.94 (inactive). Besides, the normalised cell number was 1.14 in experiment [11] (setting [15]) and 1.07 in experiment [11] (setting [16]). For the same compound, the fold change in [12] (setting [17]) is 0.948 (inactive) and 0.876 (inactive); in [12] (setting [18]), 0.926 and 0.982. The cell count is 8840 and 9090 in [12] (setting [19]); 9330 and 10400 in experiment [12] (setting [20]). The values for the z-score in experiment [13] (setting [21]) and in experiment [13] (setting [22]) were 0.0836 (inactive) and -0.0837, respectively. In addition, the remaining NAD in experiment [14] was 10 nM (inactive).
